In one assay the test system is Tov112D. The experiment in a line: Primary qHTS to identify gynecologic anti-cancer compounds using libraries of approved drugs and bioactive compounds (AID 1345084). Also: % is scaled to controls: 0 for no effect and ±100 for the full control effect; nearly all actives have a fitted effect of over 55% in size. The settings on record: Gynecologic cancer cell panel viability, ATPlite luminescence, 48 h; series mostly up to 57.5 µM. In outline: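 Five-concentration response, 48 h; readout is ATP-driven luciferase luminescence.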

Assay [1] can be described thus: Drug repurposing screens with cells derived from glioblastoma tumor samples (AID 1345199). Also: nearly all actives have a fitted effect of over 40% in size. Also: potency is read from the fitted curve at half-maximal effect. As to activity, negative = cell killing: % is scaled to controls: 0 for no effect and ±100 for the full control effect. The settings on record: GBM patient neurospheres viability, ATP luminescence, 48 h. The procedure, abridged: (§1)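 Primary testing used CD133+ neurospheres from four GBM patients, seven concentrations, 48 h exposure and ATP-based viability; confirmation added three slower-growing patient lines.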

A further assay relates to astro. Described as above. To be noted: viability, ATP luminescence, 48 h; series mostly up to 45.9 µM. The procedure, abridged: as §1
The target in assay [2] is Nuclear receptor subfamily 1 group I member 2 (Rattus norvegicus) (UniProt Q9R1A7). Briefly: qHTS assay for small molecule activators of the rat pregnane X receptor (rPXR) signaling pathway (AID 651751; call rule not given here; also: 0% is about no effect). The settings on record: rPXR reporter cells, luciferase (One-Glo), 24 h.
Assay [3] in a line: qHTS assay for small molecule activators of the human pregnane X receptor (PXR) signaling pathway (AID 720659; call rule not given here; also: 0% is about no effect). To be noted: DPX-2 HepG2 CYP3A4-luciferase, 24 h; series mostly up to 92.3 µM.
The mark [4] stands for this setting: at 45.9 µM (top of the series), tumour line B.
[5] abbreviates: at 45.9 µM (top of the series), tumour line D.
Setting [6] is: at 46.1 µM (top of the series), tumour line C.
Setting [7] is: at 20 µM (top of the series), tumour line C.
Setting [8] is: at 21.2 µM (top of the series), tumour line B.
Where [9] appears, read: at 21.2 µM (top of the series), tumour line D.

Unmarked numbers belong to inactive results. Inconclusive results are not listed. The source made the active and inactive calls. Unless noted, calls follow the shape of the dose curve; as a rule, active = well fitted curve in the direction sought with a large enough effect; inconclusive = small, poorly fitted or top-dose-only effect, or another doubt; inactive = no such curve, though single readings can be large; an effect the other way counts as inactive or inconclusive.

Sequence of Nuclear receptor subfamily 1 group I member 2 (Rattus norvegicus) (Q9R1A7 whole entry, looked up): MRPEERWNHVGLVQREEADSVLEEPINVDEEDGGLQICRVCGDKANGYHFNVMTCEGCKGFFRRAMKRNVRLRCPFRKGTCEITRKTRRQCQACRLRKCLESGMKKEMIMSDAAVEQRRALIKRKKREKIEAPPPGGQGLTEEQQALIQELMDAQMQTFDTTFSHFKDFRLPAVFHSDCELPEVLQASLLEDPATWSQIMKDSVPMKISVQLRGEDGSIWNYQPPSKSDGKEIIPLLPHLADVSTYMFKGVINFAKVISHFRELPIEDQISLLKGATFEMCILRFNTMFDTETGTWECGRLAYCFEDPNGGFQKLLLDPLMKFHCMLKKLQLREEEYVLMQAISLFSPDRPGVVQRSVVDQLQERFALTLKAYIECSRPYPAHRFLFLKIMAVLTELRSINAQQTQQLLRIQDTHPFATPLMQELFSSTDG

With `OC[C@H]1O[C@@H]2O[C@H]3[C@H](O)[C@@H](O)[C@@H](O[C@H]4[C@H](O)[C@@H](O)[C@@H](O[C@H]5[C@H](O)[C@@H](O)[C@@H](O[C@H]6[C@H](O)[C@@H](O)[C@@H](O[C@H]7[C@H](O)[C@@H](O)[C@@H](O[C@H]8[C@H](O)[C@@H](O)[C@@H](O[C@H]1[C@H](O)[C@H]2O)O[C@@H]8CO)O[C@@H]7CO)O[C@@H]6CO)O[C@@H]5CO)O[C@@H]4CO)O[C@@H]3CO`, the Potency entry with Tov112D and in the assay with astro was “inactive” throughout. Moreover, the activity, negative = cell killing in assay [1] (setting [4]) was -11.6%; in assay [1] (setting [5]), 5.3%; in assay [1] (at 46 µM (top of the series), tumour line A) it was -16.2%; in assay [1] (setting [6]) it was -14.8%. Also, in assay [2], the max response was -1.43%. In addition, the compound was classed as inactive in assay [3].

For `Nc1ccc(S(=O)(=O)NCc2ccccc2)cc1`, the Potency entry in the assay on Tov112D and with astro was “inactive” each time. The activity, negative = cell killing in assay [1] (setting [4]) was 0.545%; in assay [1] (setting [5]), -1.8%; in assay [1] (setting [6]), -10.5%.

Regarding `CC(CNC1CCCCC1)OC(=O)c1ccccc1` (stereo not drawn), the Potency result in the assay with Tov112D and in the assay with astro was “inactive” throughout. The activity, negative = cell killing was 10.5% in assay [1] (setting [7]), -8.26% in assay [1] (setting [8]) and -19.5% in assay [1] (setting [9]).

For the compound `CC(C)[N+](C)(C)CC(O)COc1cccc2ccccc12` (stereo not drawn), the Potency result in the assay on Tov112D and with astro was “inactive” in each case. In addition, the results for the activity, negative = cell killing in assay [1] (setting [4]), in assay [1] (setting [5]) and in assay [1] (setting [6]) were -19.8%, -17.5% and -27.6%, respectively.

As for `OC[C@H]1O[C@@H](Oc2ccc(O)cc2)[C@H](O)[C@@H](O)[C@@H]1O`, the Potency result in the assay with Tov112D and in the assay on astro was “inactive” each time. Besides, the activity, negative = cell killing in assay [1] (setting [4]) is 0.949%; in assay [1] (setting [5]), 7.3%; in assay [1] (setting [6]) it was -9.99%.

In the case of `CC(=O)Nc1ncc([N+](=O)[O-])s1`, the Potency result in the assay on Tov112D and in the assay with astro was “inactive” each time. For the same compound, the activity, negative = cell killing is -7.38% in assay [1] (setting [4]), -8.31% in assay [1] (setting [5]) and -21.7% in assay [1] (setting [6]).

Consider `Cl/C(=C\n1cncn1)c1ccc(Cl)cc1Cl`, for which the Potency result in the assay on Tov112D and in the assay on astro was “inactive” throughout. Further, the values for the activity, negative = cell killing in assay [1] (setting [4]), in assay [1] (setting [5]) and in assay [1] (setting [6]) were -7.02%, -2.18% and -23.5%, respectively.

`CCOC(=O)C(C#N)=C(c1ccccc1)c1ccccc1`: the Potency result in the assay on Tov112D and with astro was “inactive” in each case. The activity, negative = cell killing in assay [1] (setting [4]) was -12.8%; in assay [1] (setting [5]), -4.23%. The Potency in assay [1] (tumour line A) is 11.2 µM (active).

Take `CC(C)=CCOc1ccc(/C=C/C(=O)c2ccc(OCC=C(C)C)cc2OCC(=O)O)cc1`: in the assay with Tov112D, the Potency result was “inactive”. Further, the activity, negative = cell killing in assay [1] (setting [4]) is 16%; in assay [1] (setting [5]) it was -25.2%; in assay [1] (setting [6]), -4.09%. Besides, in the assay on astro, the Potency was 31.6 µM (active).

Take `C/C=C/C=N/NC(=O)c1ccncc1`: the Potency entry with Tov112D and in the assay on astro was “inactive” throughout. The activity, negative = cell killing in assay [1] (setting [4]) was -13.6%; in assay [1] (setting [5]), -18.3%; in assay [1] (setting [6]), -22.3%.

Turning to `Cc1nc(-c2ccc(Cl)cc2)oc1COC(C)(C)C(=O)O`, the Potency entry in the assay on Tov112D and in the assay with astro was “inactive” each time. Besides, the activity, negative = cell killing in assay [1] (setting [4]) was -18.8%; in assay [1] (setting [5]), -2.81%; in assay [1] (setting [6]), -9.1%.

As for `Cc1cccc(C)c1NC(=O)c1ccccc1C(=O)O`, the Potency result with Tov112D and in the assay on astro was “inactive” throughout. Also, the values for the activity, negative = cell killing in assay [1] (setting [4]), in assay [1] (setting [5]) and in assay [1] (setting [6]) were -1.45%, -18.5% and -17.8%, respectively.

On to `CNCCc1ccccn1`, for which the Potency entry in the assay with Tov112D and in the assay with astro was “inactive” throughout. Moreover, the results for the activity, negative = cell killing in assay [1] (setting [7]), in assay [1] (setting [8]) and in assay [1] (setting [9]) were -4.84%, -4.42% and -9.97%, respectively.

Consider `O=C1C(=O)c2ccccc2C(O)=C1C1CCC(c2ccc(Cl)cc2)CC1` (stereo not drawn), for which the Potency result with Tov112D is “inactive”. Also, the activity, negative = cell killing in assay [1] (setting [7]) is -16.4%. The values for the Potency (in assay [1] (tumour line A); in assay [1] (tumour line D); in the assay with astro) were 14.1 µM (active), 8.91 µM (active) and 12.6 µM (active), respectively.

As for `C[N+]12CCC(CC1)C(OC(=O)C(O)(c1ccccc1)c1ccccc1)C2` (stereo not drawn), the Potency result with Tov112D and in the assay with astro was “inactive” each time. Also, the figures for the activity, negative = cell killing in assay [1] (setting [7]), in assay [1] (setting [8]) and in assay [1] (setting [9]) were -3.46%, -10.6% and -5.49%, respectively.

For the compound `COc1ccc(S(=O)(=O)N2c3ccc(Cl)cc3[C@@](O)(c3ccccc3Cl)[C@H]2C(=O)N2CCC[C@@H]2C(N)=O)cc1OC`, the Potency entry in the assay on Tov112D and with astro was “inactive” in each case. Moreover, the activity, negative = cell killing is -16.9% in assay [1] (setting [4]), -6.65% in assay [1] (setting [5]) and -27% in assay [1] (setting [6]).

As to `O=C(Oc1cccc2cccnc12)c1ccccc1`, the Potency entry in the assay on Tov112D and in the assay on astro was “inactive” throughout. The results for the activity, negative = cell killing in assay [1] (setting [4]), in assay [1] (setting [5]) and in assay [1] (setting [6]) were -24.1%, -26.2% and -9.14%, respectively.

Take `CC(C)Cn1cnc2c1c(=O)n(C)c(=O)n2C`: the Potency result in the assay with Tov112D and in the assay on astro was “inactive” throughout. The activity, negative = cell killing in assay [1] (setting [4]) is -4.91%; in assay [1] (setting [5]), -3.1%; in assay [1] (setting [6]), -1.11%.

Regarding `Cc1ccccc1OCC(O)CO` (stereo not drawn), the Potency result in the assay on Tov112D and in the assay on astro was “inactive” in each case. In addition, the activity, negative = cell killing in assay [1] (setting [4]) is -8.02%; in assay [1] (setting [5]) it was -9.22%; in assay [1] (setting [6]) it was -19.6%.

`COc1ccc(C(Cl)=C(c2ccc(OC)cc2)c2ccc(OC)cc2)cc1`: the Potency entry in the assay on Tov112D and with astro was “inactive” each time. Moreover, the activity, negative = cell killing in assay [1] (setting [4]) is -6.95%; in assay [1] (setting [6]), 2.89%. Besides, the Potency in assay [1] (tumour line A) was 11.2 µM (active).

Turning to `NC(=S)N/N=C/c1cccnc1`, the Potency entry in the assay with Tov112D and with astro was “inactive” each time. Also, the activity, negative = cell killing in assay [1] (setting [4]) was -6.47%; in assay [1] (setting [5]), 0.861%; in assay [1] (setting [6]) it was -3.6%.

As to `Cc1c[nH]c2ccccc12`, the Potency entry in the assay on Tov112D and in the assay on astro was “inactive” throughout. Also, the activity, negative = cell killing was -3.32% in assay [1] (setting [4]), -13.8% in assay [1] (setting [5]) and -16.3% in assay [1] (setting [6]).

In the case of `CC(C(=O)O)c1cccc(Oc2ccccc2)c1` (stereo not drawn), the Potency result in the assay with Tov112D and in the assay with astro was “inactive” in each case. Further, the activity, negative = cell killing in assay [1] (setting [7]) is 4.85%; in assay [1] (setting [8]), -4.71%; in assay [1] (setting [9]), -19.7%.

As for `OC(C#CCN1CCCC1)(c1ccccc1)c1ccccc1`, the Potency entry with Tov112D and with astro was “inactive” in each case. Further, the figures for the activity, negative = cell killing in assay [1] (setting [4]) and in assay [1] (setting [6]) were -17.2% and -29.1%, respectively. Moreover, in assay [1] (tumour line A), the Potency was 11.2 µM (active).

Regarding `NC(=O)C1(N2CCCCC2)CCN(CCCC(=O)c2ccc(F)cc2)CC1`, the Potency entry in the assay on Tov112D and with astro was “inactive” throughout. For the same compound, the activity, negative = cell killing is -7.35% in assay [1] (setting [4]) and -28% in assay [1] (setting [5]). The Potency in assay [1] (tumour line A) is 10 µM (active).

Regarding `Cc1ccc(-c2ncc(Cl)cc2-c2ccc(S(C)(=O)=O)cc2)cn1`, the Potency entry in the assay on Tov112D and in the assay on astro was “inactive” each time. Moreover, the activity, negative = cell killing in assay [1] (setting [4]) was -0.088%; in assay [1] (setting [5]), -1.02%; in assay [1] (setting [6]) it was -0.632%.

Values taken from PubChem BioAssay (NCATS).
